An excerpt weighted towards active compounds, which were near 11% of everything screened.
USP17 block = inhibitors of human USP17 deubiquitinase; AID 1645855, 2021; 6.5% of 47,000 active; purified USP17, Ub-rhodamine cleavage fluorescence, 3 h; Ubiquitin carboxyl-terminal hydrolase 17-like protein 5 (Homo sapiens), A8MUK1; inhibition, % at 50 µM
USP30 block = inhibitors of human USP30 deubiquitinase; Ubiquitin carboxyl-terminal hydrolase 30 (Homo sapiens), Q70CQ3; purified USP30, Ub-rhodamine cleavage fluorescence; inhibition, % at 25 µM; 5.3% of 47,000 active; AID 1645860, 2021
USP28 block = inhibitors of human USP28 deubiquitinase; inhibition, % at 25 µM; purified USP28, Ub-rhodamine cleavage fluorescence, 30 min; 3% of 47,000 active; Ubiquitin carboxyl-terminal hydrolase 28 (Homo sapiens), Q96RU2
OTUD3 block = inhibitors of human OTUD3 deubiquitinase; OTU domain-containing protein 3 (Homo sapiens), Q5T2D3; inhibition, % at 25 µM; 0.7% of 47,000 active; purified OTUD3, Ub-rhodamine fluorescence, 2 h
Target sequence (Q5T2D3 whole entry, looked up, the tested form may be a part): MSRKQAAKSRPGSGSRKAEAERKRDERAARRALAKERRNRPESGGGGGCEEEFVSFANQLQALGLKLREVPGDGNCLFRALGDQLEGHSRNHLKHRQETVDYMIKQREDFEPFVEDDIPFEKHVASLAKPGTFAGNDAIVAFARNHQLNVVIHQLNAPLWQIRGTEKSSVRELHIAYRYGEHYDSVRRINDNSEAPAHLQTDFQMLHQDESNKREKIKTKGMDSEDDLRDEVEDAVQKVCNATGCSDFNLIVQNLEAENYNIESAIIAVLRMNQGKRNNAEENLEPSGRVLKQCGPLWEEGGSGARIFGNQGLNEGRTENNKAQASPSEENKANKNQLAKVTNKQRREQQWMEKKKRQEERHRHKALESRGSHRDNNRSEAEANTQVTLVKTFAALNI
A number is an active result; – = inactive; · = no result given. Cut-off read from the data, not from the text of the source: active = inhibition above about 30%; inactive = the rest.

SMILES | USP17 block | USP30 block | USP28 block | OTUD3 block
CC1(C(=O)N2CCC3(C2)c2ccccc2S(=O)(=O)N3CC2CC2)CC1 (centres undefined) | – | – | – | –
O=C(CCc1ccccc1)N1CCN(c2cc(-c3cccnc3)[nH]n2)CC1 | – | 30.0 | – | –
CC(c1cc2ccccc2o1)N(C)c1ncnc2sccc12 (centres undefined) | – | – | 34.7 | –
CCCN(CC(=O)Nc1ccccc1C)CC(=O)Nc1cccc2ccccc12 | – | 36.9 | – | –
O=C1CCOC[C@]2(CN(C(=O)c3cscn3)C[C@H]2c2ccccc2F)N1 | – | – | – | –
O=C(CSc1cn(CC(=O)N2CCCCC2)c2ccccc12)NCCc1ccccc1 | – | – | – | –
COc1cc(CNCCCN2CCOCC2)ccc1OCc1ccccc1 | – | – | – | –
CC(=O)/C=C/C1(O)C(C)=CC(=O)CC1(C)C (centres undefined) | – | 33 | – | –
CCC1(C)Cc2c(sc3nc(SCC(=O)Nc4ccc(C(C)=O)cc4)nc(N)c23)CO1 (centres undefined) | 63 | – | – | –
Cc1cccc(CNc2cc(-n3ccnc3)ncn2)c1 | – | – | – | –
Cc1cc(=O)n(CC(=O)Nc2cccc(F)c2)c(N2CCCCC2)n1 | – | – | – | –
O=C(O)c1c(CNCc2cccs2)c2ccccc2n1Cc1cccc(F)c1 | 47 | – | – | –
CNC(=O)/C=C/C(C)=C/C(C)C(=O)c1ccc(N(C)C)cc1 (centres undefined) | – | – | – | –
Cc1ccc(CNC(=O)Cn2c(=O)n(CCCC(=O)NCc3ccc(F)cc3)c(=O)c3ccccc32)cc1 | 33 | – | – | –
CC1=C(c2ccccc2)S(=O)(=O)N(CC(=O)Nc2cccc(F)c2)C1=O | – | – | – | –
CN(C)c1cc(OC2CCN(C(=O)c3ccoc3)C2)ncn1 (centres undefined) | – | – | – | –
Cc1cc(C)nc(NC(=O)c2c(C)nc3sccn23)c1 | 31.1 | · | · | –
Cc1nn(-c2ccccc2)c(C)c1S(=O)(=O)NC1CC1 | – | – | – | –
O=C(Cc1ccccc1O)N1CCc2nc3ccccc3c(=O)n2CC1 | – | – | – | –
Cc1nn(-c2ccc([N+](=O)[O-])cc2)c(C)c1-c1nc2ccccc2[nH]1 | – | 63 | 37 | –
COc1cccc(NC(=O)CCc2nnc3ccc(N4CCCCC4)nn23)c1 | – | – | – | –
CCn1ncc(Cn2nc(C)c(N)c2C)c1C | – | – | – | –
O=C1CN(C(=O)COC(=O)C(c2ccccc2)c2ccccc2)c2ccccc2N1 | – | – | 32 | –
Cc1c(O)cc(O)cc1O | 54.4 | – | – | 47.7
CN1CC(c2ncn[nH]2)c2cc(C(=O)NCc3cccnc3)ccc21 (centres undefined) | – | – | – | –
SMILES | USP17 block | USP30 block | USP28 block | OTUD3 block
COc1ccc(C(CC(=O)Nc2ccccc2OC)n2cccc2)cc1 (centres undefined) | – | – | – | –
O=C(NC(Cc1ccccc1)c1nc2ccccc2[nH]1)C1CC1 (centres undefined) | 54 | – | – | –
CCc1cccc(NC(=O)CSc2ncc3c(n2)-c2cc(C)ccc2N(C)S3(=O)=O)c1 | – | – | – | –
Cc1cc(C)c(C#N)c(SCC(=O)Nc2c(C#N)cnn2-c2ccccc2)n1 | 37.1 | · | · | –
Cc1nc(SC(C)C(=O)Nc2ccccc2)c2sc3nc4c(cc3c2n1)COC(C)(C)C4 (centres undefined) | – | – | – | –
COc1cc(-c2nc3sc4c(c3c(=O)[nH]2)CCCC4)cc(OC)c1O | – | – | – | –
Cc1scc2nc(C(=O)Nc3ccc4c(c3)OCO4)nc(N3CCOCC3)c12 | – | – | 32 | –
COc1cc2c(cc1OC)-c1cc(Nc3ccc(Br)cc3)nc(=O)n1CC2 | – | 53 | – | –
CCN1C(=O)COc2ccc(NC(=O)c3ccc(OCc4nonc4C)cc3)cc21 | – | – | 70 | –
Cc1cccc(NC(=O)COc2cc(C)nc(N3CCCCC3)n2)c1 | · | 30 | – | –
Cc1cn2nnc(C(=O)Nc3ccc(OC(F)(F)F)cc3)c2c(=O)[nH]1 | 51 | 54 | – | –
CC(C)CC(NC(=O)c1ccc(Cl)cc1Cl)c1nc2ccccc2[nH]1 (centres undefined) | 69 | – | – | –

From PubChem
